Hits are enriched below; roughly 4.1% of the tested compounds scored in any of these assays.
EBV LMP1 NFkB = reduces LMP1-driven NF-kappaB luciferase signal. LMP1-induced NF-kappaB luciferase reporter cells, luminescence. inhibition, % at 12.5 µM. 350,000 compounds, 0.69% hits. AID 504558; in the data active = inhibition above about 41%; inconclusive = no clear call, values can overlap the other calls
TROY NFkB inh = TROY signaling inhibition; Q293 LMP1-TROYcd NF-kB luciferase reporter, 4 h; inhibition, % at 10 µM; 360,000 compounds, 0.98% hits; AID 1347056;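 active = compounds whose plate-normalised and pattern-corrected inhibition of the luciferase reporter signal at the single screening dose is 50% or more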
TWEAK Fn14 block = TWEAK-Fn14 signaling inhibition | 360,000 compounds, 2% hits | TWEAK-stimulated Fn14 reporter cells, luciferase luminescence, 8 h | inhibition, % at 10 µM | AID 1159606; in the data active = inhibition above about 50%
Peg3 promoter = Peg3 promoter activity inhibition. HeLa PEG-Prom luciferase reporter, luminescence, overnight. inhibition, % at 20 µM. 360,000 compounds, 1.7% hits;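 active = inhibition of at least 50% at 20 µM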
Shn3 3UTR inh = reduces Shn3 3'UTR luciferase signal in osteoblasts | Clone20 osteoblast Shn3 3'UTR firefly luciferase, 24 h | inhibition, % at 12.5 µM | 360,000 compounds, 0.52% hits;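 active = mean inhibition of at least 75% with every replicate also reaching 75%; inconclusive = mean inhibition at least 75% but some replicate below; inactive = mean inhibition below 75%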
MITF TRPM1 inh = inhibitors of MITF-driven TRPM1 promoter in melanoma cells. inhibition, % at 12.5 µM. SK-MEL-5 TRPM1 promoter luciferase, 24 h. 330,000 compounds, 0.83% hits. AID 488899;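 active = mean inhibition across replicates of 60% or more, whatever share of single replicates reaches that level; inconclusive = some that reach 60%, reason not given; inactive = mean inhibition across replicates below 60%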
Of the large screens only hits and unclear results are named; the others gave an inactive call.

CCc1cc2c(=O)nc3n(c2s1)Cc1ccccc1/C3=C(/O)c1ccc(F)cc1	TWEAK Fn14 block 100
Cc1ccc(NC(=O)c2cc(C)n(-c3ccccc3)c2C)cc1	TROY NFkB inh 89, TWEAK Fn14 block 97
Nc1ncnc2c1C(c1ccccc1)c1c(ccc3ccccc13)O2 (configuration not stated)	TROY NFkB inh 57
Cc1nc2[nH]c(=S)[nH]c2cc1Br	none
CCOc1c(Cl)cc(CNc2ccc(N3CCCC3)cc2)cc1OC	TWEAK Fn14 block 56
Cc1ccc(S(=O)(=O)N2[C@@H](c3cccc(Cl)c3)C(C(=O)O)=CC[C@H]2c2ccc(Cl)cc2)cc1	none
COc1cc(/C=C2\SC(=O)N(CC(=O)Nc3ccccc3F)C2=O)cc(Cl)c1O	TROY NFkB inh 54.0
COC(=O)[C@@]12CCCCN1[C@H](c1ccc(-c3cc(C(C)=O)cs3)cc1)[C@H]1C(=O)N(C)C(=O)[C@H]12	Peg3 promoter 74
CC1CCc2c(sc(NC(=O)Cn3nc(C(=O)O)c4ccccc4c3=O)c2C#N)C1 (configuration not stated)	none
Cc1cccc2sc(=S)[nH]c12	none (no result: EBV LMP1 NFkB, MITF TRPM1 inh)
O=C(N/C(=C\c1ccccc1Cl)C(=O)N1CCOCC1)c1ccc([N+](=O)[O-])cc1	none
Cc1nn(C)c(C)c1C1C(C#N)=C(N)OC2=C1C(=O)CCC2 (configuration not stated)	none
Cc1ccc(NC(=O)c2cccc(S(=O)(=O)N3CCc4ccccc4C3)c2)nc1	none
O=S(=O)(c1cccc2c(S(=O)(=O)N3CCCC3)cccc12)N1CCCC1	none
O=C(Nc1ccc(Cl)c([N+](=O)[O-])c1)c1ccco1	none
Cc1ccc(NC(=O)CN2CCCC2c2cccn2C)cc1C (configuration not stated)	none
COCC(COS(N)(=O)=O)C(C)C (configuration not stated)	none
COc1ccc(C(=O)Nn2c(SCC(=O)N3CCC(C)CC3)nc3ccccc3c2=O)cc1	EBV LMP1 NFkB 70, TROY NFkB inh 81, TWEAK Fn14 block 97, Peg3 promoter 68
Cc1cc(N2CCN(c3nc(-c4ccccc4)cs3)CC2)c2ccccc2n1	TWEAK Fn14 block 66
Cc1c(C(=O)Nc2cnccn2)oc2ccccc12	none
COc1ccc(Oc2nc(-c3cccnc3)nc3ccccc23)cc1	none
COCCn1c(-c2ccc(OC)cc2)cnc1SCC(=O)Nc1cc(C)on1	none
O=C(C1=C[C@H](c2ccccc2)C[C@H](OCCCCO)O1)N1CCOCC1	none
COc1ccc(C(CNC(=O)c2cc3ccccc3cc2O)N2CCOCC2)cc1 (configuration not stated)	none
COc1ccc(/C=C/C(=O)Nc2ccccc2C(F)(F)F)cc1OC	none
Oc1ccc(-c2csc(Nc3ccccn3)n2)cc1O	none
O=C(O)C1C=CC(C(=O)O)c2ccccc21 (configuration not stated)	none (no result: MITF TRPM1 inh)
COc1ccc(-c2oc3ccc(N4CCOCC4)cc3c2C#CCO)cc1	TROY NFkB inh 54.3, TWEAK Fn14 block 97.1, Peg3 promoter 82.9
O=CN1CC(=O)N(c2ccccc2)c2c([nH]c3ccccc23)C1	none
CC(C)C[C@H]1CNC(=S)N1CC1CCCN1C[C@H](CC(C)C)N1C[C@H](Cc2ccc(O)cc2)N(CC2CCCCC2)C1=S (some centres not stated)	Peg3 promoter 78.0
CCc1cccc(C)c1NC(=S)NCCc1c(C)[nH]c2ccc(C)cc12	Peg3 promoter 51
COc1ccc(C2CC(=O)N(CC(=O)NCC3CCCO3)c3ccccc3S2)cc1 (configuration not stated)	TROY NFkB inh 52
COc1cccc(CN2C(=O)C(C)N(C(=O)c3c(F)cccc3F)c3ccccc32)c1 (configuration not stated)	TWEAK Fn14 block 74
CCOC(=O)c1c(C)n(-c2ccc(C)cc2)c2ccc(OCC(O)CN3CCN(C)CC3)cc12 (configuration not stated)	Peg3 promoter 78.5
Cc1ccc(Nc2nc(N)c3ccccc3n2)cc1Cl	TWEAK Fn14 block 68.0
O=[N+]([O-])c1ccc(Cl)c(S(=O)(=O)NCC2CCCO2)c1 (configuration not stated)	EBV LMP1 NFkB 48
O=C(CCN1C(=O)C2CCCCC2C1=O)Nc1nc2ccc(F)cc2s1 (configuration not stated)	TROY NFkB inh 73, TWEAK Fn14 block 72
Cn1c(C(=O)O)c(CC(=O)Nc2ccc3c(c2)OCCO3)c2ccccc21	TROY NFkB inh 77, TWEAK Fn14 block 92 (no result: Shn3 3UTR inh)
COc1ccc(NC(=O)C2CCCN(S(=O)(=O)c3cccc4nonc34)C2)c(OC)c1 (configuration not stated)	EBV LMP1 NFkB 63
O=[N+]([O-])c1c(Nc2ccc(O)cc2)cc(Cl)c2nonc12	TROY NFkB inh 83, TWEAK Fn14 block 67, Peg3 promoter 103, Shn3 3UTR inh 95, MITF TRPM1 inh 96
COc1ccc(N(CC(=O)Nc2ccc3c(c2)OCCO3)S(=O)(=O)c2c(C)noc2C)cc1	TWEAK Fn14 block 65.3
O=C(O)c1cccnc1	EBV LMP1 NFkB 85
CC1CCCCN1c1ncnc(N)c1[N+](=O)[O-] (configuration not stated)	TWEAK Fn14 block 61
Cc1cccc(C)c1NC(=O)CN(C)CC(=O)Nc1ccccc1Oc1ccccc1	EBV LMP1 NFkB 63, TWEAK Fn14 block 52
O=C(CSc1nnc(NC(=O)c2ccc3c(c2)OCO3)s1)NCc1ccco1	EBV LMP1 NFkB 47.8, TWEAK Fn14 block 60.8
COc1ccc(CNc2ncc(-c3ccc(F)cc3)n2C)c2ccccc12	TWEAK Fn14 block 58, Peg3 promoter 59
COC(=O)N1C(=O)[C@](CC(C)C)(c2ccccc2)N1C(=O)OC	none
COC(=O)CCn1nnc(-c2ccc(C(C)C)cc2)n1	EBV LMP1 NFkB inconclusive, TROY NFkB inh 50, TWEAK Fn14 block 68, MITF TRPM1 inh 68
O=c1[nH]c(O)c(N=Nc2ccc(Cl)c(S(=O)(=O)Nc3ccccc3Cl)c2)c(=O)[nH]1	none
Cc1oc2cc3c(C(=O)N4CCCCC4)c(C)oc3cc2c1C(=O)N1CCCCC1	TROY NFkB inh 60, TWEAK Fn14 block 74
